PubChem BioAssay (NCI)
About 79,000 compounds went through this panel and 15% of them were active in at least one assay; those are over-represented in the sample as a whole. Values without a mark were called inactive. Activity calls are given as the source filed them. No stated cut-off is given here; in the data, active means growth inhibition above about 70%; inactive means the rest.

Legend:
[1] = NCI Yeast Anticancer Drug Screen. Data for the rad50 strain (AID 155);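 further: 0% = growth of vehicle-only cultures of the same strain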; conditions: S. cerevisiae rad50 strain growth inhibition, stronger effect = higher value
Outline: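 DNA repair mutant yeast, compound exposure, growth read-out; inhibition is taken relative to vehicle.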

[2] = NCI Yeast Anticancer Drug Screen. Data for the mec2-1 strain (AID 157); conditions: S. cerevisiae mec2-1 strain, stronger effect = higher value
Outline: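 Growth inhibition is read against vehicle-treated controls after compound exposure of the mec2-1 yeast strain, which is defective in DNA damage repair or cell cycle control.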

[3] = NCI Yeast Anticancer Drug Screen. Data for the sgs1 mgt1 strain (AID 161);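 further: 0% = growth of cultures given vehicle only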; conditions: S. cerevisiae sgs1 mgt1 strain, stronger effect = higher value
Outline: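 Compounds are added to genetically altered yeast, and growth is compared with cultures given vehicle alone to give percent inhibition.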

[4] = NCI Yeast Anticancer Drug Screen. Data for the cln2 rad14 strain (AID 165);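 further: 0% = growth equal to vehicle treated cultures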; conditions: S. cerevisiae cln2 rad14 strain, stronger effect = higher value
Outline: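 Growth inhibition, relative to vehicle-treated controls, is the read-out. The test organism is a yeast strain with defined genetic alterations, cln2 rad14.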

[5] = NCI Yeast Anticancer Drug Screen. Data for the bub3 strain (AID 167); conditions: S. cerevisiae bub3 mutant strain, stronger effect = higher value
Outline: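 In this screen, a yeast mutant lacking normal mitotic checkpoint function is challenged with compound. Relative growth versus vehicle gives the inhibition value.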

[6] = NCI Yeast Anticancer Drug Screen. Data for the mlh1 rad18 strain (AID 175); conditions: S. cerevisiae mlh1 rad18 strain growth inhibition, stronger effect = higher value
Outline: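 Cells of a genetically altered yeast strain, deficient in DNA damage repair, were treated with compound. Their growth was then compared with that of vehicle-treated cultures to give inhibition.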

[7] = at 5.0 µM (retest, dose inferred, filed as 0.5)
[8] = at 50.0 µM (retest, dose inferred, filed as 5.0)

| SMILES | growth inhibition [1, 7] | growth inhibition [1, 8] | growth inhibition ([1]; at 50.0 µM) | growth inhibition [2, 7] | growth inhibition [2, 8] | growth inhibition ([2]; at 50.0 µM) | growth inhibition [3, 7] | growth inhibition [3, 8] | growth inhibition ([3]; at 50.0 µM) | growth inhibition [4, 7] | growth inhibition [4, 8] | growth inhibition ([4]; at 50.0 µM) | growth inhibition [5, 7] | growth inhibition [5, 8] | growth inhibition ([5]; at 50.0 µM) | growth inhibition [6, 7] | growth inhibition [6, 8] | growth inhibition ([6]; at 50.0 µM) |
| --- | --- | --- | --- | --- | --- | --- | --- | --- | --- | --- | --- | --- | --- | --- | --- | --- | --- | --- |
| C(#C[PH+](c1ccccc1)c1ccccc1)c1ccccc1.C(#C[PH+](c1ccccc1)c1ccccc1)c1ccccc1.C(#C[PH+](c1ccccc1)c1ccccc1)c1ccccc1.[C-]#[O+].[C-]#[O+].[C-]#[O+].[Cr] | 29% | 35% | 83.2% (active) | 31% | 27% | 87% (active) | 14% | 17% | 86.8% (active) | 31% | 39% | 84.5% (active) | 44% | 39% | 88.2% (active) | 0% | 37% | 82.5% (active) |
| CCC[CH2][Sn]1([CH2]CCC)[O]CC(Cc2ccccc2)[O]1 (stereo not drawn) | 31% | 96% (active) | 85.5% (active) | 22% | 98% (active) | 90.2% (active) | 54% | 98% (active) | 86.9% (active) | 32% | 95% (active) | 84.7% (active) | 55% | 98% (active) | 89.1% (active) | 39% | 97% (active) | 88.5% (active) |
| C[C@@H]1C[C@@H]([C@H](O)CC2CC(=O)NC(=O)C2)C(=O)[C@@H](C)C1 | 95% (active) | 99% (active) | 92% (active) | 98% (active) | 100% (active) | 93.6% (active) | 94% (active) | 99% (active) | 94.2% (active) | 98% (active) | 99% (active) | 90.7% (active) | 98% (active) | 99% (active) | 93.7% (active) | 93% (active) | 99% (active) | 92.1% (active) |
| O=C1CCCC1Cl (stereo not drawn) | -2% | 3% | 39.8% | -2% | -3% | 82.6% (active) | -4% | 0% | 12.5% | -2% | -8% | 81.9% (active) | 4% | -4% | 99.3% (active) | -3% | 3% | 56.9% |
| CC1Oc2cc3c(-c4c(O)cc(O)c5c(O)c6c(cc45)OC(C)C(C)C6=O)c(O)cc(O)c3c(O)c2C(=O)C1C (stereo not drawn) | 8% | 85% (active) | 83.1% (active) | -10% | 83% (active) | 84.2% (active) | -2% | 86% (active) | 83% (active) | 30% | 69% | 82.8% (active) | -8% | 81% (active) | 81.2% (active) | 10% | 84% (active) | 84.2% (active) |
| C[C@]12Cc3cn4ncnc4nc3CC1CC[C@@H]1[C@@H]2CC[C@]2(C)C(O)CC[C@@H]12 (stereo partly drawn) | 21% | 97% (active) | 97.5% (active) | 24% | 99% (active) | 95% (active) | 60% | 99% (active) | 98% (active) | 25% | 91% (active) | 78.7% (active) | 24% | 97% (active) | 97% (active) | 48% | 98% (active) | 98.6% (active) |
